Rows were chosen to be rich in hits. Some 10% of all compounds tested hit in one or more screens of this group.
Luciferase inh: inhibitors of firefly (Photinus pyralis) luciferase; purified P. pyralis luciferase, luminescence, biochemical; Potency, µM (titrated, usually from 115 µM), usual class: inhibitors; P08659; AID 1347043; hit rate 2.5% among 76,000; also: nearly all actives have a fitted effect of over 65% in size
Target sequence (P08659 whole entry, looked up): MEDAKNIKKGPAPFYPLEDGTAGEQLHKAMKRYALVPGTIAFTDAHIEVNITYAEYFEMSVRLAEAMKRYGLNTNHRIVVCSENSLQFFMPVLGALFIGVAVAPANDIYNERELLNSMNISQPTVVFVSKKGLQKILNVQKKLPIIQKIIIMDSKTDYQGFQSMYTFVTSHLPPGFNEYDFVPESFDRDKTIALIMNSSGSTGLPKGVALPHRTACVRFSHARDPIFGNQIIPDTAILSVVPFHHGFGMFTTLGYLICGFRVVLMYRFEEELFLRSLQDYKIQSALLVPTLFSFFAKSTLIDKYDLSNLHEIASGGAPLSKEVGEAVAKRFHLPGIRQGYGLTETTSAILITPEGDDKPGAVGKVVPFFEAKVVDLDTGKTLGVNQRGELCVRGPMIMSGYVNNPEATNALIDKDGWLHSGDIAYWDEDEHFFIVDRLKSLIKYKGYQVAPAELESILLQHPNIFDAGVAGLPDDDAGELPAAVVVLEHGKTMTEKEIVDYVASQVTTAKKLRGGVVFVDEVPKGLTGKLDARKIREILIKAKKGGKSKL
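FLuc 10nM, D-luciferin 10uM, ATP 10uM, Mg acetate 10mM, Tris acetate pH 7.5, Tween/BSA; cpd qHTS; enzyme added last; CCD luminescence.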
NPR1 antag: blocks ANP-stimulated signaling of human Npr1 receptor. Potency, µM (highest dose often 46.3 µM), inactives show top-dose activity change, negative = inhibition, usual class: inhibitors. hit rate 1.6% among 76,000. HEK293 hNpr1 GloSensor cGMP, ANP-stimulated luminescence. P16066; calls by dose curve; also: nearly all actives have a fitted effect of over 60% in size
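HEK293 cells stably expressing human Npr1 and cGMP GloSensor pGS-40F, loaded 2 h with 2% GloSensor reagent, given compound 30 min at room temperature. Luminescence read before and 20 min after 0.1 nM hNppA.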
GPT2 inhibitor: inhibitors of human GPT2 alanine aminotransferase. hit rate 0.25% among 100,000. Recombinant GPT2, coupled pyruvate oxidase/HRP Amplex Red fluorescence. Potency, µM (series often up to 57.7 µM), without a hit: at the top dose activity change, negative = inhibition, most hits filed as inhibitors. Q8TD30; also: nearly all actives have a fitted effect of over 60% in size
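GPT2 10ng/uL, a-KG 250uM, L-Ala 2mM, HEPES pH7.5 + 0.0001% Tween; 30 min RT. Then Amplex mix (PO/HRP/ThPP), 30 min RT dark, fluorescence. AOA 50uM used as positive control.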
NIH3T3 tox: kills NIH 3T3 cells. hit rate 4.3% among 94,000. NIH 3T3 viability, CellTiter-Glo ATP luminescence, 48-72 h. AID 1345082. Potency, µM (series often up to 96.7 µM), for the others: top-dose activity change, negative = cytotoxicity, actives largely listed as inhibitors; also: nearly all actives have a fitted effect of over 55% in size
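Cells were seeded at 400 per well, treated with pin-transferred compound, and kept 48 or 72 hr at 37 °C before CellTiter-Glo addition and luminescence imaging of cellular ATP.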
HEK cytotox: cytotoxic compounds in HEK 293 cells | HEK 293 viability, ATP luminescence (CellTiter-Glo), 48-72 h | Potency, µM (top dose mostly 115 µM), without a hit: top-dose activity change, negative = cytotoxicity, usual class: inhibitors | hit rate 6.6% among 94,000 | AID 1345083; also: nearly all actives have a fitted effect of over 60% in size
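qHTS cytotoxicity; HEK 293, 250 cells/well; compound pinned; 48 or 72 hr, 37 degree Celsius, 5% CO2, 95% humidity; CellTiter-Glo, 10 min RT; luminescence (ATP).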
Active calls of the source: *; i = inactive; ? = inconclusive; . = not tested or not shown; [ ] = dose if it differs, or a comment. Unless noted, calls follow the shape of the dose curve; as a rule, active = well fitted curve in the direction sought with a large enough effect; inconclusive = small, poorly fitted or top-dose-only effect, or another doubt; inactive = no such curve, though single readings can be large; an effect the other way counts as inactive or inconclusive. % is scaled to controls: 0 for no effect and ±100 for the full control effect; potency is read from the fitted curve at half-maximal effect.

SMILES	Luciferase inh	NPR1 antag	GPT2 inhibitor	NIH3T3 tox	HEK cytotox
COc1ccccc1C(=O)Nc1cccc(NC(=O)c2cccc(C)c2)c1	.	.	1%	.	.
O=C(OCc1ccccc1)N1CCOCC12CCN(Cc1ccccc1F)CC2	i	-5%[70.6 µM]	-1%[88.5 µM]	?	?
O=c1cc(N2CCOCC2)oc2c(-c3ccccc3Oc3ccccc3)nccc12	i	-2%[70.6 µM]	-8%[88.5 µM]	?	?
COc1ccc(Nc2ccnc(N3CCC(NC(=O)c4ccc(C(F)(F)F)cc4)CC3)n2)cc1	.	.	-10%	?	?
COc1cccc(-c2ccc(CN3CCCC(NC(=O)c4ccc(C)cc4)C3)cc2)c1 (stereo not given)	.	.	?	?	22µM*
CC(NC(=O)C1CCN(c2cc(C(F)(F)F)ncn2)CC1)c1ccc(F)cc1 (stereo not given)	i	-27%	i	?	?
CCCOc1cccc(-c2nc(C(=O)NCC)cs2)c1	i	-18%	-5%	?	32µM*
CN1CCC(NC(=O)c2ccc3c(c2)n(Cc2ccc(F)cc2)c(=O)c2ccnn23)CC1	i	3%	i	22µM*	25µM*
COc1ccc(NC(=O)N2CCc3c(c4ccccc4n3C)C2)cc1	?	-3%	-4%	?	?
Cc1ccc(C2Cn3nnc(C(=O)N4CCN(C(=O)c5ccccc5F)CC4)c3CO2)cc1 (stereo not given)	i	?	i	-21%	?
CNC(=O)c1cc(C)nc2onc(C3CCN(C(=O)N(C)C)C3)c12 (stereo not given)	.	.	.	-18%[138 µM]	-11%[172 µM]
CN1C(=O)CCC2(CNC(=O)c3cccc4nccnc34)CCCC=C12 (stereo not given)	i	3%	i	?	79µM*
CN(C)c1ccc(C(=O)NCC2CCN(c3cc(-c4ccccc4)[nH]n3)CC2)cc1	?	-10%	-25%	?	?
COC(=O)N1CCCN(c2nccc(Nc3ccc(C)cc3)n2)C1	.	.	?	35µM*	50µM*
O=C(Nc1ccc2c(N3CCCC3)ncnc2c1)c1ccccc1Cl	?	0%	-16%	25µM*	?
COC(=O)[C@@H]1Cc2c([nH]c3ccccc23)[C@H]2C[C@H](NC[C@H]3CCCO3)C[C@@H](c3ccccc3F)N21	i	0%	-6%	35µM*	?
CCc1[nH]c2ccc(CNC(=O)[C@H]3[C@@H]4C=C[C@@]5(CN(C)C(=O)[C@@H]35)O4)cc2c1C	i	6%	-4%	0%	-2%
CCCCCNC(=O)c1cc(-c2cccc(C(F)(F)F)c2)nc2c1cnn2C	.	.	.	i	i
Cc1ccc(CNC(=O)c2ccc3c(c2)CN(Cc2ccc(C)o2)CCO3)cc1	.	.	-6%	?	?
COc1ccc(-c2cc(-c3cccc(CO)c3)cn3cncc23)cc1	i	-20%[70.6 µM]	i	56µM*	79µM*
c1nc(-c2cc(NC3CCNCC3)nc3[nH]ccc23)c2sccc2n1	i	-13%	i	?	?
O=C(NC1CCN(c2cc(-c3ccc(F)cc3)[nH]n2)C1)c1ccc(Br)o1 (stereo not given)	i	-21%	?	?	?
O=C(CCc1ccc(CC2CCN(Cc3c[nH]c4ccccc34)CC2)cc1)N1CCCC1	.	.	?	32µM*	35µM*
O=C(NCc1cccs1)c1ccc2nccn2c1	40µM*	1%[70.6 µM]	1%[88.5 µM]	-28%[138 µM]	3%[172 µM]
Cc1noc(C)c1CCNC(=O)CN1C(=O)C(Oc2ccc(F)cc2)C12CCCCC2 (stereo not given)	.	.	-14%	-36%	?
SMILES	Luciferase inh	NPR1 antag	GPT2 inhibitor	NIH3T3 tox	HEK cytotox
CCN1c2cc(C(=O)Nc3cccc(C#N)c3)ccc2C(=O)N2CCCCCC21 (stereo not given)	i	-14%	i	?	16µM*
CC(=O)Nc1ccc(CN2CCn3c(nn(-c4ccc(Cl)cc4)c3=O)C2)cc1	.	.	i	?	?
O=C(NC1CCCC1)C1CCCN(Cc2cccc(-c3ccc(F)cc3F)c2)C1 (stereo not given)	.	.	i	40µM*	40µM*
CC(C)(C)c1cc(C[C@@H]2C[C@H](NS(=O)(=O)c3ccccc3)C2(C)C)no1	i	-1%[70.6 µM]	0%[88.5 µM]	?	71µM*
CCN1c2cc(C(=O)Nc3cc(OC)cc(OC)c3)ccc2C(=O)N2CCCCC21 (stereo not given)	i	-7%	i	-22%	?
O=C(C1CCCN1C(=O)c1ccccc1F)N1CCC(N2CCCC2=O)CC1 (stereo not given)	.	.	i	-17%	-5%
Cc1cc(=O)n(CC(=O)Nc2ccc(Br)cc2F)c(N2CCC(C)CC2)n1	i	-9%	0%	16µM*	?
COc1cccc(-c2c(C(=O)NCc3cccs3)nc3sccn23)c1	.	.	0%	?	?
Cc1noc2c(-c3cccnc3NCCCn3ccnc3)cc(-c3ccccc3)nc12	i	1%[70.6 µM]	2%[88.5 µM]	?	71µM*
CC(C)(C)CC(=O)N1CCC(O)(c2csc(CN3CCc4ccccc4C3)n2)CC1	i	-21%[70.6 µM]	?	?	71µM*
Cc1nn(-c2ccc(C(F)(F)F)cc2)c(C)c1[C@@H]1C=C[C@@H](NCc2ccc(N(C)C)cc2)C1	i	-16%	i	11µM*	20µM*
O=C(Cc1c[nH]c2ncc(-c3cccc(Cl)c3)cc12)NCc1cccnc1	?	35µM*	0%[88.5 µM]	?	79µM*
Cn1cnc(S(=O)(=O)N2CCC(OCc3noc(C4CCCO4)n3)CC2)c1 (stereo not given)	.	.	i	0%	-5%
COCC(=O)NC1CCCc2c1[nH]c1c(Cl)cccc21 (stereo not given)	i	1%	-10%	-12%	?
Cc1noc(C)c1-c1cc2cc(CN3CCN(C)CC3)oc2c(NC2CCN(C)CC2)n1	i	2%[70.6 µM]	-8%[88.5 µM]	89µM*	?
COc1cc(OC)cc(C(=O)N2CCC(Cc3nc(-c4cnccn4)no3)CC2)c1	i	9%	4%	-21%	15%
COCC(=O)NC[C@H]1CCN(Cc2ccc(F)c(OC)c2)C[C@H]1N(C)C	i	0%	i	-13%	-4%
COc1ccc(Cn2c(C3CCN(C(=O)c4ccc(C)c(F)c4)CC3)n[nH]c2=O)cc1	i	-1%	i	-10%	-7%
CC(=O)Nc1ccccc1-c1c(C)nn2c1N(C(=O)Cc1ccccc1)CCC2	i	-2%[70.6 µM]	-8%[88.5 µM]	?	1%[172 µM]
O=C(NC1CN(c2ccnc3ccnn23)C1)c1cc(F)ccc1Br	.	.	2%	-20%	-5%
CNC(=O)CCn1ncc2cc(OC3CCc4cccc(-c5ccccc5)c43)ccc21 (stereo not given)	i	-24%[70.6 µM]	2%[88.5 µM]	?	?
c1cncc(Cc2noc(C3CN(Cc4ccsc4)C3)n2)c1	i	-6%	-24%	25µM*	?
CC(C)N1CC[C@H](c2nc3ccc(C#N)cc3[nH]2)C1	40µM*	-13%[70.6 µM]	i	-11%[230 µM]	-29%[230 µM]
